Screening results deposited in PubChem BioAssay by National Center for Advancing Translational Sciences (NCATS).
Cruzain inh noDet – cruzain (T. cruzi) inhibition without detergent; 200,000 tested, 2.3% active; purified cruzain, Z-FR-AMC fluorescence, no detergent; Potency, µM, without a hit: max response, negative = inhibition, actives largely listed as inhibitors; P25779;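 note: plate controls were enzyme without inhibitor for no effect and buffer without enzyme for full effect; nearly all actives have a fitted effect of over 40% in size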
Target sequence (P25779 123-467 limits assumed): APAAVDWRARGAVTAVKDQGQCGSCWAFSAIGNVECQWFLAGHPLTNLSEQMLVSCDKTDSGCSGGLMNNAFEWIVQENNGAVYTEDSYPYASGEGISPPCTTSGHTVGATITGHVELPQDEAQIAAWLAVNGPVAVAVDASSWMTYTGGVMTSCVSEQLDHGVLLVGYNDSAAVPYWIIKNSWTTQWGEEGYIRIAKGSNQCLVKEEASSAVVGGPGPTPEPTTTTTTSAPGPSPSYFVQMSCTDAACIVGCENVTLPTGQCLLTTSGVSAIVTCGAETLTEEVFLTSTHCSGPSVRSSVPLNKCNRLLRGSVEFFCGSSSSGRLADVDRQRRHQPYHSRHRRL
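Purified cruzain at 1.5 nM, pre-incubated 15 min with compound at room temperature in 100 mM sodium acetate pH 5.5, 5 mM DTT, 0.00005% Triton X-100. Reaction started with 2 uM Z-FR-AMC; AMC fluorescence increase over 60 s gives rate.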
Cruzain Triton – blocks cruzain activity in presence of Triton detergent | P25779 | purified cruzain, Z-FR-AMC fluorescence, 0.01% Triton | Potency, µM, inactives show max response, negative = inhibition, actives largely listed as inhibitors | 200,000 tested, 0.43% active;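 note: plate controls were neutral wells for no effect and buffer without enzyme for full effect; nearly all actives have a fitted effect of over 40% in size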
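Cysteine protease activity tested under reducing, mildly acidic conditions (100 mM sodium acetate pH 5.5, 5 mM DTT) plus 0.01% Triton X-100. Cruzain 1.5 nM; substrate Z-FR-AMC 2 uM; 15 min compound preincubation at room temperature.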
Papain inh – blocks papain protease activity, flagging nonselective cruzain hits; 410 tested, 41% active; AID 2161; purified papain, Z-FR-AMC fluorescence cleavage; Potency, µM, without a hit: max response, negative = inhibition, usual class: inhibitors; shares compounds with Cruzain Triton;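 note: 0% = no-compound wells and -100% = no-enzyme wells; nearly all actives have a fitted effect of over 35% in size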
Target sequence (P00784 whole entry, looked up): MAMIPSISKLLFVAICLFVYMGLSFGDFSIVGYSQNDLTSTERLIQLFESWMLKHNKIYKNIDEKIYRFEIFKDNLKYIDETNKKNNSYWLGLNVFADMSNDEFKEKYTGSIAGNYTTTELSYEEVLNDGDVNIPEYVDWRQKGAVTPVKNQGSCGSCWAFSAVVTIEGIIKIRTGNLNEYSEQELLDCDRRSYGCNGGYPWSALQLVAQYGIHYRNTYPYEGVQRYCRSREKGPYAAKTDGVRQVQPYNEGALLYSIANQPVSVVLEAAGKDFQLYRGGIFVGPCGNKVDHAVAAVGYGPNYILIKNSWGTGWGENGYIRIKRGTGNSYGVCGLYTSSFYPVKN
* hit, by the source's call; ? = inconclusive; . = no result given; ! = a repeat was not active. The list is not random: actives were taken first. Their share in the collection is about 2.6%. Calls come from the whole dose curve; as a rule, active = well fitted curve in the direction sought with a large enough effect; inconclusive = small, poorly fitted or top-dose-only effect, or another doubt; inactive = no such curve, though single readings can be large; an effect the other way counts as inactive or inconclusive. Potency is the fitted concentration of half-maximal effect.

SMILES	Cruzain inh noDet	Cruzain Triton	Papain inh
CCN(Cc1ccccc1)c1nc2c(S(=O)(=O)c3ccccc3)nnn2c2ccc(Cl)cc12	?	-3%	32µM*
CC(=O)c1nnn(-c2nc(C#N)nc(N3CCOCC3)n2)c1C	.	.	-7%
CN(C)c1nc(C#N)nc(N2CCOCC2)n1	3.2µM*	4µM*	2.2µM*
Cc1cc(=O)oc2cc(OCC(=O)N3CCOCC3)ccc12	-1%	8.9µM*	14µM*
Cc1cc(NC(=O)CC2CCCC2)n(-c2nc3ccccc3[nH]2)n1	-12%	-7%	.
O=C(O)c1cc2ccccc2c(S(=O)(=O)O)c1O	12%	-1%	.
CCOc1ccc(C2C(=O)N(C3CCCCC3)CC(=O)N2C2CCCC2)cc1OC (stereo not drawn)	-8%	0%	.
COc1ccc(C(=O)N2CCC(C(=O)Nc3ccccc3Cl)CC2)cc1	2%	2%	.
CCOc1ccc2c(c1)c(=O)c(C(=O)c1ccc(CC)cc1)cn2CC(=O)Nc1ccccc1OC	-6%	-1%	.
COc1ccc(C(=O)CSc2nnc(-c3cc(C)on3)o2)cc1	-16%	-5%	.
CCc1ccc(OCC(=O)N/N=C/c2cc([N+](=O)[O-])ccc2N2CCCCCC2)cc1	?	-4%	.
COCc1cc(Sc2ccc(Cl)cc2)nc(-c2ccccc2)n1	-6%	0%	.
CCOc1ccc(-c2nn3c(-c4cc(-c5ccccc5)n[nH]4)nnc3s2)cc1	.	.	-3%
COc1cc2c(=O)c(C(=O)c3ccc(F)cc3)cn(Cc3cccc(F)c3)c2cc1OC	?	-3%	.
O=C(COC(=O)CNS(=O)(=O)c1ccc(F)c(F)c1F)Nc1ccc(OC(F)F)cc1	?	22µM*	-6%
Cc1cc(C)cc(OCCSc2nc(-c3cccs3)nc3cc(=O)[nH]n23)c1	6%	0%	.
CCOC(=O)CNc1nc(C#N)nc(N2CCOCC2)n1	2µM*	2.2µM*	2.2µM*
C=CCOC(=O)N[C@H](c1ccco1)C(C(C)=O)C(C)=O	-13%	4%	.
Cc1ccc(COc2ccc3oc(-c4ccccc4)c(C(=O)O)c3c2)cc1	20µM*	?	32µM*
CCCCCn1c(CCNC(=O)CCC)nc2ccccc21	-5%	-21%	.
COc1ccccc1NC(=O)c1cc(S(=O)(=O)N(C)C2CCCCC2)ccc1F	-14%	1%	.
CC(SC1=NCCS1)C(=O)Nc1nnc(-c2ccc(Cl)cc2)s1 (stereo not drawn)	-16%	-8%	.
COc1ccc(N2Cc3cccc(C(=O)Nc4ccc(F)cc4)c3C2=O)cc1	-2%	-9%	.
CCOc1ccc(OCC)c(NC(=O)CCS(=O)(=O)c2ccc(Br)s2)c1	6%	-7%	.
CCCN(C(=O)C1CCN(S(=O)(=O)c2c(C)noc2/C=C/c2ccc(C)cc2)CC1)c1ccccc1F	0%	-1%	.
SMILES	Cruzain inh noDet	Cruzain Triton	Papain inh
O=C(CCC1N=C2c3ccccc3N=C(SCc3ccccc3F)N2C1=O)NCc1ccc(F)cc1 (stereo not drawn)	3%	-1%	.
CCc1nc2ccc(C(=O)NCCc3ccc(OC)c(OC)c3)cc2nc1CC	23%	1%	.
O=C(NCCc1nc2ccccc2[nH]1)c1cc([N+](=O)[O-])cc([N+](=O)[O-])c1	-4%	3.5µM*	5%
COc1ccc(OCCCn2c(CCNC(=O)C3CCCCC3)nc3ccccc32)cc1	.	.	-9%
CCOC(=O)Cn1c(=O)n(CC2CCCO2)c2nc(-c3ccc(OCC)cc3)nc(C(N)=O)c21 (stereo not drawn)	3%	-3%	.
CCNc1nc(C#N)nc(N2CCOCC2)n1	.	.	3.2µM*
O=C1CC(c2ccc(Br)cc2)c2c(c3ccccc3oc2=O)O1 (stereo not drawn)	-18%	-5%	.
COCCn1c(=O)c(-c2ccccc2)nc2cnc(OC)nc21	-11%	-4%	.
FC(F)(F)c1cc(NC(=S)NC23CC4CC(CC(C4)C2)C3)cc(C(F)(F)F)c1	-15%	-2%	.
C[C@@H]1CC[C@H]2[C@H](C)C3[C@H](C[C@H]4[C@@H]5CC=C6C[C@@H](O)CC[C@@]6(C)[C@@H]5C[C@@H](O)[C@]34C)N2C1 (stereo partly drawn)	-6%	-3%	.
CN(C)c1ccccc1	-1%	0%	.
CCOc1ccccc1O[C@@H](c1ccccc1)[C@@H]1CNCCO1	5%	7%	.
COc1cccc(Nc2nc(-c3sc(NC(=O)c4ccco4)nc3C)cs2)c1	?	-1%	.
O=C(COC(=O)CNC(=O)c1cccc([N+](=O)[O-])c1)Nc1nc2ccccc2s1	?	-26%	.
CCc1ccc2[nH]c(=O)c(CN(Cc3cccs3)Cc3nnnn3Cc3ccccc3)cc2c1	.	.	-16%
C=CCOC(C)=O	0%	4%	.
O=C(CSc1c2c(nc3ccccc13)CCC2)Nc1ccc(F)cc1F	-8%	-7%	.
C=CCN1C(=CCO)[C@H]2C[C@H]3[C@@H]1CC[C@@]31c3ccccc3N3C=C4[C@@H]5N(/C=C/2[C@H]31)c1ccccc1[C@]51CC[C@H]2[C@H]1C[C@@H]4/C(=C/CO)N2CC=C	-17%	-8%	.
CCOc1ccc(-c2csc(NC(=O)c3ccc(S(=O)(=O)N4CCc5ccccc5C4)cc3)n2)cc1	4µM*	-1%	11%
Cc1ccc(S(=O)(=O)CC(=O)Nc2sc3c(c2C#N)CCCCC3)cc1	-10%	-3%	.
CS(=O)(=O)N1CCN(c2ccccc2NC(=O)c2cccc3ccccc23)CC1	6%	-2%	.
N#CC(C#N)=NNc1cccc(Cl)c1	13µM*	11µM*	28µM*
CCOC(=O)c1sc(N/N=C/c2cccc(C)c2)nc1C	?	1.4µM*	1.3µM*
CO[C@]1(NC(=O)C2SC(=C(C(N)=O)C(=O)O)S2)C(=O)N2C(C(=O)O)=C(CSc3nnnn3C)CS[C@H]21 (stereo partly drawn)	3%	-3%	.
CCc1ccc(OCCCn2c(CCNC(=O)C3CCCCC3)nc3ccccc32)cc1	.	.	16µM*
SMILES	Cruzain inh noDet	Cruzain Triton	Papain inh
CC(C)CC(=O)Nc1cc(-c2ccccc2F)nn1-c1ccccc1	1%	-1%	.
CCOc1ccc(CN2C(=O)c3ccccc3Sc3ccc(C(=O)NCc4ccc(C)cc4)cc32)cc1	10µM*	-1%	8%
COc1ccc(OCC(=O)NC(=S)Nc2ccc3c4c(cccc24)CC3)cc1	?	-12%	.
O=C(Nc1ccc(N2CCCC2)cc1)c1ccc(Br)o1	7.9µM*	?	26%
Cc1c(OCc2ccc([N+](=O)[O-])cc2)ccc2c3c(c(=O)oc12)CCC3	-19%	-1%	.
COc1nc(C#N)nc(N2CCCCC2)n1	.	.	2.2µM*
O=C(NCCc1nc2ccccc2n1CCCOc1ccccc1)C1CCCCC1	.	.	-20%
CCc1ccc(NCc2cc3cc4c(cc3n(CC(=O)Nc3ccc(OC)cc3)c2=O)OCO4)cc1	2%	-3%	.
C[C@@H](C(=O)O)/C(=C/c1ccc2c(c1)OCO2)C(=O)O	0%	1%	.
COc1ccc(C(=O)COC(=O)CNC(=O)C2CCCCC2)c(OC)c1	6.3µM*	4µM*	-23%
CCCCc1cc(=O)oc2cc(OCc3nn[nH]n3)c(Cl)cc12	2%	-8%	.
O=C(Nc1nc(-c2ccccc2)cs1)c1cccs1	2%	-8%	.
COc1cccc(CN2C(=O)c3ccccc3Sc3ccc(C(=O)NCCc4ccc(Cl)cc4)cc32)c1	20µM*	-3%	8%
